DENV2 CPE: inhibitors of DENV2 cytopathic effect, primary screen, cell-based, plate reader, single concentration. DENV2-infected cells, cytopathic effect rescue. CPE inhibition, % at 9.99 µM. 1.7% of 350,000 active; in the data active means CPE inhibition above about 20%, passing the limit was not always enough; inconclusive means no clear call, values can overlap the other calls; tested in BHK-21 cells
PGC1a acetyl inh: inhibitors of PGC1a acetylation signal, primary screen, cell-based, U2OS, AlphaScreen, inhibitor mode; AlphaScreen anti-acetyl-lysine; with virally co-expressed GCN5 acetyltransferase; inhibition, % at 15.6 µM; 0.17% of 350,000 active;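 active means every replicate shows inhibition of at least 40%; inconclusive means mean inhibition at least 40% but some replicate below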
C2C12 statin: suppressors of statin myotoxicity in C2C12 myotubes, primary screen, cell-based, single point, plate reader. 0.78% of 330,000 active. rescue of ATP level, % at 7.49 µM. C2C12 myotubes + simvastatin, ATP luminescence, 48 h; scaled: DMSO 0, geranylgeraniol control 100;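 active means mean ATP rescue above about 67%, or every replicate alone reaching that limit, limit read from the data, passing the limit was not always enough; inconclusive means no clear call, values can overlap the other calls; inactive means mean under the limit and some replicate under it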;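 further: myotubes were challenged with 10 µM simvastatin during compound exposure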
PvdQ acylase: P. aeruginosa PvdQ acylase inhibitors, primary screen, biochemical, fluorescence, plate reader and imaging, single point; purified PvdQ acylase; AID 488965, 2010; PvdQ acylase [Pseudomonas aeruginosa LESB58]; inhibition, % at 10 µM; 0.063% of 340,000 active; in the data active means inhibition above about 30%, passing the limit was not always enough; inconclusive means no clear call, values can overlap the other calls
miR-122 sensor: miR-122 Renilla sensor signal increase in Huh7, primary screen, miR-122 inhibitor project, cell-based, single point, plate reader; Huh7 miR-122 Renilla luciferase sensor, 48 h; neutral wells = 0, positive control = 100; activation (reporter increase), % at 12.5 µM; 0.3% of 340,000 active;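 active means mean replicate activation score at least 90 and every replicate individually at or above 90; inconclusive means only one of the two criteria met; inactive means neither criterion met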;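 further: higher luciferase means less miR-122 activity so hits act as miR-122 inhibitors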
Hits are given with their value; - = inactive; ? = inconclusive; . = not tested or not shown; [ ] = dose if it differs, or a comment. The list is not random: actives were taken first. Their share in the collection is about 2.2%.

SMILES | DENV2 CPE | PGC1a acetyl inh | C2C12 statin | PvdQ acylase | miR-122 sensor
O=C(NN1C(=O)c2ccccc2C1=O)C1CCCCC1 | . | - | 99.6 | - | -
CCS(=O)(=O)N[C@H]1C=C[C@@H](CC(=O)N2CCCCC2)O[C@H]1CO | - | - | - | . | -
COCCCN1C(=O)C(=O)/C(=C(/O)c2ccc(OC)cc2)C1c1cccc(OC)c1 (stereo not given) | . | - | 125.1 | - | -
O=C1c2cccnc2-c2ncccc21 | . | - | . | - | -
Cc1ccc(NC(=O)CN2CCC(NC(=O)c3cccc(F)c3)CC2)cc1C | 34 | - | - | - | -
O=C(COC(=O)CN1C(=O)NC2(CCCC2)C1=O)Nc1ccc(C(F)(F)F)cc1[N+](=O)[O-] | 32 | . | - | - | .
Cc1sc2ncn(CC(=O)N(CC(=O)NC3CCCC3)Cc3cccs3)c(=O)c2c1C | - | - | - | - | 123
COc1ccc(CN(C)C[C@H]2Oc3c(NC(=O)Nc4ccc(OC)cc4)cccc3C(=O)N([C@H](C)CO)C[C@@H]2C)cc1 | - | - | - | . | -
Cc1nc(N)sc1-c1csc(N(C)c2ccc(O)cc2)n1 | . | - | 94 | - | -
C[C@@H]1CCCCO[C@@H](CN(C)C(=O)c2ccncc2)[C@@H](C)CN([C@H](C)CO)C(=O)c2cc(NC(=O)NC3CCCCC3)ccc2O1 | 27 | - | . | . | -
Cc1ccccc1-c1ccc2c(c1)O[C@@H](CN(C)C)[C@@H](C)CN([C@@H](C)CO)S2(=O)=O | - | - | - | . | -
CO[C@H]1CN(C)C(=O)c2cc(NS(=O)(=O)c3cn(C)cn3)ccc2OC[C@@H](C)N(C)C[C@@H]1C | . | - | - | . | -
Cc1cc(C)c2cc(CN(CC3CCCO3)C(=S)NCc3ccco3)c(=O)[nH]c2c1 (stereo not given) | - | - | . | - | -
C[C@H](CO)N1C[C@H](C)[C@H](CN(C)Cc2ccc(C(F)(F)F)cc2)Oc2ccc(NC(=O)NC3CCCCC3)cc2C1=O | - | - | - | . | -
CN(C)CC(=O)N1[C@H](C#N)[C@H](c2ccc(C#CC3CCCC3)cc2)[C@@H]1CO | 31.0 | - | - | . | .
C[C@@H]1CN([C@@H](C)CO)C(=O)c2cccc(NS(=O)(=O)c3ccc(F)cc3)c2O[C@@H]1CN(C)Cc1ccc(C(F)(F)F)cc1 | - | - | - | . | -
CC(C)NC(=O)N(C)C[C@@H]1Oc2ccc(NS(C)(=O)=O)cc2C(=O)N([C@@H](C)CO)C[C@@H]1C | 20 | - | - | . | -
COc1ccc(NC(=O)c2cc(C3CCCCN3C(=O)c3cc(C(C)(C)C)nn3C)on2)c(C)c1 (stereo not given) | 48 | - | - | . | -
C[C@@H]1CN([C@@H](C)CO)C(=O)Cc2cc(NC(=O)CCCCCC(=O)Nc3ccccc3N)ccc2O[C@H]1CN(C)S(=O)(=O)c1ccccc1 | - | - | - | . | -
O=C(Nc1ccc(F)c(Cl)c1)c1cc(C2CCCN(S(=O)(=O)c3ccccc3)C2)on1 (stereo not given) | - | - | - | . | -
COc1ccc(NC(=O)NC2CCCCCCC2)c(OC)c1 | . | - | - | - | -
COc1ccc(C(c2sc3ncnn3c2O)N2CC(C)OC(C)C2)cc1OC (stereo not given) | 74.6 | . | - | - | .
CC(=O)Nc1cccc(C(=O)OC(C)C(=O)NC(=O)NC2CCCCC2)c1 (stereo not given) | 23 | - | - | - | -
Cc1ccc(S(=O)(=O)N(C)C[C@@H]2Oc3ccc(NC(=O)Nc4ccc(C(F)(F)F)cc4)cc3CC(=O)N([C@H](C)CO)C[C@@H]2C)cc1 | - | - | - | . | 122.7[16.7 µM]
C[C@@H]1CN([C@@H](C)CO)C(=O)c2cccc(NS(=O)(=O)c3ccc(F)cc3)c2O[C@H]1CN(C)S(=O)(=O)c1ccccc1 | - | - | - | . | -
SMILES | DENV2 CPE | PGC1a acetyl inh | C2C12 statin | PvdQ acylase | miR-122 sensor
O=C(O)C[C@@H]1CC[C@H](NC(=O)Nc2cc(F)ccc2F)[C@H](CO)O1 | - | - | - | . | .
O=C(C[C@H]1CC[C@@H]2[C@H](COC[C@@H](O)CN2C(=O)c2ccncc2)O1)NCc1cc(F)cc(F)c1 | - | - | - | . | -
C=CCC(O)(CCN1CCCCC1)c1ccccc1 (stereo not given) | . | - | 88.3 | - | -
Cc1cc(C[n+]2cc(Cl)ccc2N)c2ncccc2c1 | - | - | - | - | -
O=[N+]([O-])c1ccc(N2CCCC2)nc1N1CCCC1 | - | - | . | - | -
CN(C)S(=O)(=O)c1cccc2c1C(=O)c1ccccc1C2=O | 23 | . | . | - | .
Cc1cccc(S(=O)(=O)NC[C@@H]2CC[C@H]3NC[C@H]3O2)c1 | - | - | . | . | .
C[C@@H]1CN([C@H](C)CO)C(=O)c2cc(NC(=O)Nc3ccc(C(F)(F)F)cc3)ccc2O[C@@H]1CN(C)Cc1ccncc1 | 56.7 | - | - | . | -
CCSc1nc(C2CC2)cc(-c2ccco2)c1C#N | . | - | 100 | - | -
CN(C)CC(=O)N[C@@H]1CC[C@H](CCNC(=O)C2CC2)O[C@@H]1CO | - | - | . | . | .
CN(C)C(=O)[C@H]1[C@H](CO)[C@H]2Cn3c(ccc(-c4ccncc4)c3=O)[C@@H]1N2CC1CCCC1 | - | . | - | . | -
C[C@H](CO)N1C[C@H](C)[C@@H](CN(C)C(=O)Nc2ccc(C(F)(F)F)cc2)OCCCC[C@H](C)Oc2ccc(NS(=O)(=O)c3ccccc3)cc2C1=O | 40.7 | - | . | . | -
C[C@@H]1CN([C@H](C)CO)C(=O)c2cc(C#Cc3ccccn3)cnc2O[C@@H]1CN(C)Cc1ccncc1 | - | - | - | . | -
Nc1[nH]c(C(=O)c2ccc(Br)cc2)c(-c2ccc(F)cc2)c1C(=O)NCCc1c[nH]c2ccccc12 | 26 | . | . | . | .
COc1ccc(C2C(C(=O)OCC(=O)Nc3ccc(C)cc3)CCC(=O)N2c2ccc(OC)cc2)cc1 (stereo not given) | . | - | 95.3 | - | -
C[C@H]1CN([C@@H](C)CO)C(=O)c2cc(NC(=O)Nc3ccc(C(F)(F)F)cc3)ccc2O[C@H]1CN(C)Cc1ccncc1 | 20.6 | - | - | . | -
C[C@@H](NC(=O)C[C@H]1CC[C@@H]2[C@H](COC[C@H](O)CN2C(=O)Nc2ccccc2)O1)c1ccccc1 | 21 | - | - | . | -
O=C(CN(C1CCCCC1)S(=O)(=O)c1ccc(F)cc1)Nc1ccc2c(c1)OCO2 | . | - | - | - | 247
CC(C)NC(=O)N(C)C[C@H]1Oc2ccc(NC(=O)CCCN(C)C)cc2CC(=O)N([C@@H](C)CO)C[C@@H]1C | . | - | - | . | -
CC1(C)Cc2nc3sc4c(OCc5ccccc5)ncnc4c3cc2CO1 | . | - | 73.7 | - | -
O=c1cc(O)n(-c2ccccc2)c(=S)[nH]1 | . | - | - | - | -
Cc1noc(/C=C/N(C)C)c1S(=O)(=O)N1CCCC(C(=O)NC2CCCCC2)C1 (stereo not given) | - | - | - | - | -
C[C@@H]1CCCCO[C@@H](CN(C)Cc2ccc(Cl)c(Cl)c2)[C@@H](C)CN([C@H](C)CO)C(=O)c2cc(NC(=O)c3ccncc3)ccc2O1 | - | - | - | . | -
O=C(Nc1ccc2nc(-c3cccs3)c(-c3cccs3)nc2c1)NC1CC1 | . | - | - | - | .

From PubChem BioAssay
